# Results taken from PubChem BioAssay (NCATS).
# Records with an inconclusive call do not appear. The source made the active and inactive calls. Unless noted, calls come from the whole dose curve.
# Tests used:
# [1] = qHTS assay for small molecule antagonists of peroxisome proliferator-activated receptor delta signaling (AID 588535; active = well fitted inhibition curve with a large enough effect in the signal ratio, with a control signal flat, not every such curve was filed as active; the % refers to the signal ratio;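 for max response: cells co-treated with a PPAR-delta agonist as stimulator during compound exposure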); conditions: HEK293T PPARd-UAS-bla, beta-lactamase FRET ratio, 18 h; 460 nm channel
# In short: (§1)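 Inhibition of PPAR-delta response element-driven beta-lactamase expression is measured in HEK293T cells exposed to a compound titration series for 18 hrs at 37 C. Half-maximal inhibition comes from Hill equation fitting.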
# [2] = molecular target: Peroxisome proliferator-activated receptor delta (Homo sapiens) (UniProt Q03181); assay: as above; conditions: HEK293T PPARd-UAS-bla, beta-lactamase FRET ratio, 18 h; series mostly up to 76.7 µM
# Sequence of Peroxisome proliferator-activated receptor delta (Homo sapiens) (Q03181 whole entry, looked up): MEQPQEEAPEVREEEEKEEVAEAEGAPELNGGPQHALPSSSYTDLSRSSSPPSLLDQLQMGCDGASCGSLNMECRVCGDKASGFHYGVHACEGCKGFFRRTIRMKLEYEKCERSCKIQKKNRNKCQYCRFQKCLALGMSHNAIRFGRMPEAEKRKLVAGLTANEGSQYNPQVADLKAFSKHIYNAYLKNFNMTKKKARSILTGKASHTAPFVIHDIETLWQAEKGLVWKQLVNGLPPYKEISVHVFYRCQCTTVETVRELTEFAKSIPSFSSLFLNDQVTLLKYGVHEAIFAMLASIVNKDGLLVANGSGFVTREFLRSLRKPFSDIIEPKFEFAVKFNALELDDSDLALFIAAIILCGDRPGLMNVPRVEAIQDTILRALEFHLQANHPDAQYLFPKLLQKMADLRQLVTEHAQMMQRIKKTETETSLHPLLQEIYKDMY
# In short: as §1
# [3] = molecular target: Peroxisome proliferator-activated receptor gamma (Homo sapiens) (UniProt P37231); assay: qHTS assay for small molecule agonists of peroxisome proliferator-activated receptor gamma signaling (AID 588536; active = well fitted curve in the direction sought with a large enough effect in the signal ratio, with a control signal flat, not every such curve was filed as active; the % refers to the signal ratio;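 note: 0% = DMSO basal wells and 100% = rosiglitazone at 2 µM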); conditions: HEK293 PPARg-UAS-bla, beta-lactamase ratio, 16 h, percent of rosiglitazone response, DMSO as zero; series mostly up to 76.7 µM
# Sequence of Peroxisome proliferator-activated receptor gamma (Homo sapiens) (P37231 whole entry, looked up): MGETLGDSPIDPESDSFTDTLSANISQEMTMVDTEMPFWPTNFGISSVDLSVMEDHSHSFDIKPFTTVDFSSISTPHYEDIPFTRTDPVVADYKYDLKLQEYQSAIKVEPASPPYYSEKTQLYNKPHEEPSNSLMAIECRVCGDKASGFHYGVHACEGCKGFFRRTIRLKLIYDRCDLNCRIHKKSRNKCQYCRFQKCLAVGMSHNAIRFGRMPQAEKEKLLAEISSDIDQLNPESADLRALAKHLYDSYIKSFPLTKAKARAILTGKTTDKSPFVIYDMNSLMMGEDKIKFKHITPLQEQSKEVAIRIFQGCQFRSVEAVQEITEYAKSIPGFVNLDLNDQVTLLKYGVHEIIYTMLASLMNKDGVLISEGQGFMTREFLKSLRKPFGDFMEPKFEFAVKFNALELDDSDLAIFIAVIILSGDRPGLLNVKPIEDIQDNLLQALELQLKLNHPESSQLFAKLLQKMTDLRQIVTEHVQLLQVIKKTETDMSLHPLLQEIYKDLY
# In short: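 Cells were plated and held 6–6.5 h at 37 C, then compounds were added as a titration series. After a further 16 h, CCF4 dye was loaded for 2 h at room temperature and emission at 460/530 nm recorded.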
# [4] = molecular target: DNA dC->dU-editing enzyme APOBEC-3G (Homo sapiens) (UniProt Q9HC16); assay: qHTS for inhibitors of Vif-A3G interactions: Validation (AID 588379; active = well fitted inhibition curve with a large enough effect; note: 0% is about no effect); conditions: Vif-A3G protein interaction assay; series mostly up to 46.1 µM
# Sequence of DNA dC->dU-editing enzyme APOBEC-3G (Homo sapiens) (Q9HC16 whole entry, looked up): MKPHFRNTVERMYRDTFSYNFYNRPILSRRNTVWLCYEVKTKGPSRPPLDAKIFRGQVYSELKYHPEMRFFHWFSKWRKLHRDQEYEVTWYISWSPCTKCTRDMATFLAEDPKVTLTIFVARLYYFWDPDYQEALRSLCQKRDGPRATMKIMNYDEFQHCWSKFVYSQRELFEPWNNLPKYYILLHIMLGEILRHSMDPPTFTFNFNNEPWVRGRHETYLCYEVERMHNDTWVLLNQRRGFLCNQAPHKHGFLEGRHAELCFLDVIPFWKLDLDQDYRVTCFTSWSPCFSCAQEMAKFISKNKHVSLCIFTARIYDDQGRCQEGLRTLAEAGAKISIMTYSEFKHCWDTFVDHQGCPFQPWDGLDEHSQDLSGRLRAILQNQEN
# In short: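 Yellow fluorescence (Ex 488, Em 500-530) of Vif-coexpressing HeLa A3G-eYFP cells, scanned by Acumen cytometer, reports blocked A3G degradation. Cells plated at 700/well overnight at 37 deg C before compound addition, then a further overnight compound incubation at 37 deg C.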
# [5] = molecular target: Estrogen receptor (Homo sapiens) (UniProt P03372); assay: qHTS assay for small molecule antagonists of estrogen receptor alpha signaling (AID 588513; active = well fitted curve in the direction sought with a large enough effect in the signal ratio, with a control signal flat, not every such curve was filed as active; the % refers to the signal ratio; note: % is set by controls: 0 for no effect and ±100 for the full control effect); conditions: ER-alpha-UAS-bla HEK293, beta-lactamase ratio, antagonist mode; series mostly up to 76.9 µM
# Sequence of Estrogen receptor (Homo sapiens) (P03372 whole entry, looked up): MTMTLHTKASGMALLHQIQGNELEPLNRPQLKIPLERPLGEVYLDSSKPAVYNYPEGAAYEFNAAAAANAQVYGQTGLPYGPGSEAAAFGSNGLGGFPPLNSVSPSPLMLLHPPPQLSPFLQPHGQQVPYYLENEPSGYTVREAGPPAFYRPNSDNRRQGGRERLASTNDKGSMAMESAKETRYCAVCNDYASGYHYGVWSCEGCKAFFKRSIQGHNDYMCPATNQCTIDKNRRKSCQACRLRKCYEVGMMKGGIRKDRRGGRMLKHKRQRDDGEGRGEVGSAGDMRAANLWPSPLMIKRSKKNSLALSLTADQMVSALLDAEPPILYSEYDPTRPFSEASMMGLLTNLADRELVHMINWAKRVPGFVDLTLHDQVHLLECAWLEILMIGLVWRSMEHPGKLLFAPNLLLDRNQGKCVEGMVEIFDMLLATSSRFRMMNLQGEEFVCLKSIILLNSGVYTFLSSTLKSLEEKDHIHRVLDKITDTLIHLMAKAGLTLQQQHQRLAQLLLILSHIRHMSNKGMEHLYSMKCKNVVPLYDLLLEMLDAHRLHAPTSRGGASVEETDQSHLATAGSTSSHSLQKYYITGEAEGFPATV
# In short: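 ER-alpha-UAS-bla GripTite HEK 293 cells in medium with 2% charcoal/dextran-treated FBS were preincubated 4 h at 37 C, dosed with compound (1:2 titration), stimulated with 0.5nM 17-beta-estradiol for 18 h, then read by CCF4 beta-lactamase fluorescence.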
# [6] = molecular target: Estrogen receptor (Homo sapiens) (UniProt P03372); assay: qHTS assay for small molecule agonists of estrogen receptor alpha signaling (AID 588514); conditions: ER-alpha-UAS-bla HEK293, beta-lactamase ratio, 18 h, percent of full estradiol response, vehicle zero; series mostly up to 76.8 µM;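 note: 0% = vehicle only and 100% = reference agonist; nearly all actives have a fitted effect of over 70% in size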
# In short: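 EC50 and efficacy came from Hill fits of beta-lactamase reporter signal (CCF4 dye, 2 h at room temperature) scaled between DMSO and 20 nM 17-beta-estradiol. Agonist mode: HEK293 ER-alpha-UAS-bla cells in charcoal/dextran-stripped serum medium, 18 h compound exposure at 37 C.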
# [7] = molecular target: Androgen receptor (Homo sapiens) (UniProt P10275); assay: qHTS assay for small molecule agonists of androgen receptor signaling (AID 588515; active = well fitted curve in the direction sought with a large enough effect in the signal ratio, with a control signal flat; the % refers to the signal ratio; note: % is set by controls: 0 for no effect and ±100 for the full control effect); conditions: AR-UAS-bla HEK293, beta-lactamase ratio, agonist 16 h; stronger effect = higher value
# In short: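 Stimulation of an AR-responsive β-lactamase reporter in GripTite HEK293 cells was measured after 16 h compound exposure at 37 °C, via CCF4 fluorescence after 2 h RT. EC50 from Hill fits, normalized to R1881 at 30 nM.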
# [8] = molecular target: Glucocorticoid receptor (Homo sapiens) (UniProt P04150); assay: qHTS assay for small molecule agonists of glucocorticoid receptor signaling (AID 588532; active = well fitted curve in the direction sought with a large enough effect in the signal ratio, with a control signal flat; the % refers to the signal ratio;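 note: 100% = dexamethasone at 0.1 µM and 0% = DMSO only wells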); conditions: HeLa MMTV-bla, beta-lactamase ratio, agonist, 18 h; stronger effect = higher value; percent of dexamethasone control, DMSO zero
# Sequence of Glucocorticoid receptor (Homo sapiens) (P04150 whole entry, looked up): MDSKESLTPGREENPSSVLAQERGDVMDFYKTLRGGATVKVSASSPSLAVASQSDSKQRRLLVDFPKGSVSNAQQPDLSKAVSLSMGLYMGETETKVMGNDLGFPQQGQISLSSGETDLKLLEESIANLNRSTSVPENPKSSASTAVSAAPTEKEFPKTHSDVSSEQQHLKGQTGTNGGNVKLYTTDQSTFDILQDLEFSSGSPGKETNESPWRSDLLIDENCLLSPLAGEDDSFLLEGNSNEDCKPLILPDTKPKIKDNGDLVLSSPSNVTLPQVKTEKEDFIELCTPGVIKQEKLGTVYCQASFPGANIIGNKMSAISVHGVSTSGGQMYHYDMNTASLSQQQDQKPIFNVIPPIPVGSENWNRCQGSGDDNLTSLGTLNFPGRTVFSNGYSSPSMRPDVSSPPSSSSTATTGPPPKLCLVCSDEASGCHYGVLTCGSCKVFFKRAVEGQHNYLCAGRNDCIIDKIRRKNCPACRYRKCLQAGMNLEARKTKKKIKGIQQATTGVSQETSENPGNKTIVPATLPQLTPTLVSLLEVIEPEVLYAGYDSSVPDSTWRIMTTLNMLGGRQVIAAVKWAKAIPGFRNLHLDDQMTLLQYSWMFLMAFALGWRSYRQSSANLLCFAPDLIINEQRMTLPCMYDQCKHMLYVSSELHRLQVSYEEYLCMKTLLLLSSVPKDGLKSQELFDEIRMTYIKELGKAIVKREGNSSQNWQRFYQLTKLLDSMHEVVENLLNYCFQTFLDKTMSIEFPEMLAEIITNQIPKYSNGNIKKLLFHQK
# In short: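 Stimulation of a glucocorticoid response element-driven beta-lactamase gene was measured in HeLa cells. Responses were scaled between DMSO basal and 0.1 uM dexamethasone, then fitted for half-maximal stimulation.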
# [9] = molecular target: Peroxisome proliferator-activated receptor gamma (Homo sapiens) (UniProt P37231); assay: qHTS assay for small molecule antagonists of peroxisome proliferator-activated receptor gamma signaling (AID 588537; active = well fitted inhibition curve with a large enough effect in the signal ratio, with a control signal flat, not every such curve was filed as active; the % refers to the signal ratio;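 note: reporter cells co-stimulated with 50 nM rosiglitazone agonist during compound treatment; % of control where 0% means no effect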); conditions: HEK293 PPARg-UAS-bla, beta-lactamase ratio, antagonist mode; series mostly up to 76.8 µM
# In short: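 Compounds are tested as concentration series for inhibition of rosiglitazone-driven (50 nM) reporter expression in GeneBLAzer PPAR-gamma-UAS-bla HEK293 cells. After 16 h at 37 C, CCF4 substrate is added for 2 h at room temperature and blue/green fluorescence is measured.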
# [10] = qHTS assay for small molecule agonists of retinoid X receptor alpha signaling (AID 588544); conditions: HEK293T RXRa-UAS-bla, beta-lactamase reporter, 18 h; 530 nm emission;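 for activation: 0% = DMSO basal wells and 100% = reference agonist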
# [11] = molecular target: Retinoic acid receptor RXR-alpha (Homo sapiens) (UniProt P19793); assay: as above; conditions: HEK293T RXRa-UAS-bla, beta-lactamase reporter, 18 h; series mostly up to 76.7 µM
# Sequence of Retinoic acid receptor RXR-alpha (Homo sapiens) (P19793 whole entry, looked up): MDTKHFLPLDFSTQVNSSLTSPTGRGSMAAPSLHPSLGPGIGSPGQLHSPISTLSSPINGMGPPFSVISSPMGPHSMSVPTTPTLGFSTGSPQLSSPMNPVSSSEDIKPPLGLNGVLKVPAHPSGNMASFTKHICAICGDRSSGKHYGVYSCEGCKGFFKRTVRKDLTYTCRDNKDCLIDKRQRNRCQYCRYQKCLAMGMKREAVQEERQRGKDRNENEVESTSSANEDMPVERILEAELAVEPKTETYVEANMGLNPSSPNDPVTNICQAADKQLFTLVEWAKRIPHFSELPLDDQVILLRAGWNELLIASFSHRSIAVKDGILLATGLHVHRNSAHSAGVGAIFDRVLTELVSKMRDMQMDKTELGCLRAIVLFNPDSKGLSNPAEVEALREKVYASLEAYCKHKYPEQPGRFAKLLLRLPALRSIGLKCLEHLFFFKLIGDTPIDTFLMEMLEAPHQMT
# [12] = qHTS assay for small molecule antagonists of retinoid X receptor alpha signaling (AID 588546); conditions: HEK293T RXRa-UAS-bla, beta-lactamase ratio, antagonist mode; measured here: W530 green channel, cytotoxicity proxy;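 note: cells stimulated with 9-cis-retinoic acid as agonist; % is set by controls: 0 for no effect and ±100 for the full control effect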
# In short: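 Beta-lactamase reporter inhibition, read as CCF4 fluorescence ratio (ex 405, em 460/530 nm) after 2 h at RT. HEK293T UAS-bla cells, 2500/well, were stimulated with 9-cis-RA at 500 or 100 nM final alongside test compound for 18 h at 37 C.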
# [13] = molecular target: Thyroid hormone receptor beta (Homo sapiens) (UniProt P10828); assay: qHTS assay for small molecule antagonists of thyroid hormone receptor beta signaling (AID 588547; active = well fitted inhibition curve with a large enough effect in the signal ratio, with a control signal flat, not every such curve was filed as active; the % refers to the signal ratio;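 note: cells stimulated with 0.4 nM T3 agonist during compound exposure; % is set by controls: 0 for no effect and ±100 for the full control effect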); conditions: TR-UAS-bla HEK293, beta-lactamase ratio, antagonist mode, 18 h
# Sequence of Thyroid hormone receptor beta (Homo sapiens) (P10828 whole entry, looked up): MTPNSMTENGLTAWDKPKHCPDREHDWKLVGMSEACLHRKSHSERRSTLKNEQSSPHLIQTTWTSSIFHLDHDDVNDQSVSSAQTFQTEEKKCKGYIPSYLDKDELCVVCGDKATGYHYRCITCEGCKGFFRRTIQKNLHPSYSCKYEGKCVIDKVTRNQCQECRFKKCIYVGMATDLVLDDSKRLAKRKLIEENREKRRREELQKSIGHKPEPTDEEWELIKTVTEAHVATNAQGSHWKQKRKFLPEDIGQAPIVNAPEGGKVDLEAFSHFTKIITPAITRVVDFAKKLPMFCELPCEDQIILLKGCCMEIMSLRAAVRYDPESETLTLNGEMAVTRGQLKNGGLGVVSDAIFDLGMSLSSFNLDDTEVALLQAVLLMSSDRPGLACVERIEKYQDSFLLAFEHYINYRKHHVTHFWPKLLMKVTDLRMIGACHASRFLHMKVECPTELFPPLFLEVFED
# In short: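 TR-UAS-bla GripTite HEK293 cells in 2% charcoal/dextran FBS medium were preincubated 4 h at 37 C, given compound (0.59 nM to 92 uM) plus 0.4 nM T3 (final) for 18 h, then CCF4 for 2 h at RT; Hill fit gave IC50.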
# [14] = molecular target: Bile acid receptor (Homo sapiens) (UniProt Q96RI1); assay: qHTS assay for small molecule antagonists of farnesoid X receptor signaling (AID 588526); conditions: HEK293T FXR-UAS-bla, beta-lactamase ratio, antagonist mode; series mostly up to 76.7 µM; note: % is set by controls: 0 for no effect and ±100 for the full control effect
# Sequence of Bile acid receptor (Homo sapiens) (Q96RI1 whole entry, looked up): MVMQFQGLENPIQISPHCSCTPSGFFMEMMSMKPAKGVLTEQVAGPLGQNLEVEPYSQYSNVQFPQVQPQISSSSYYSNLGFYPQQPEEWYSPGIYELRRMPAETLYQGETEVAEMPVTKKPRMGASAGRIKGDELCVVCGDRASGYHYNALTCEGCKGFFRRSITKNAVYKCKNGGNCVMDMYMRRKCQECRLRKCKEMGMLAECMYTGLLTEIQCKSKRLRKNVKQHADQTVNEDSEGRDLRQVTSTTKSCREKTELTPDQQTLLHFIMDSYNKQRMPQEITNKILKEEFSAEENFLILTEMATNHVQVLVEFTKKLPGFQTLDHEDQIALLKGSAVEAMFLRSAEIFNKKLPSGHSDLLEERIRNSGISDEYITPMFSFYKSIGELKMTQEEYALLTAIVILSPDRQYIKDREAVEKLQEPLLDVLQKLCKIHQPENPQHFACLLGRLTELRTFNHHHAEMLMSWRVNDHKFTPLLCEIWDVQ
# In short: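 Concentration-response titrations were fitted to the Hill equation for half-maximal inhibition and maximal response, with data normalised to 50 uM chenodeoxycholic acid and DMSO control wells. Cells: FXR-UAS-bla HEK293T, dialyzed FBS.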
# [15] = molecular target: Glucocorticoid receptor (Homo sapiens) (UniProt P04150); assay: qHTS assay for small molecule antagonists of glucocorticoid receptor signaling (AID 588533; active = well fitted inhibition curve with a large enough effect in the signal ratio, with a control signal flat, not every such curve was filed as active; the % refers to the signal ratio); conditions: HeLa MMTV-bla, GRE beta-lactamase ratio, antagonist mode, 18 h; series mostly up to 76.8 µM
# In short: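 Antagonist-mode qHTS: compound titrations added to GRE-bla HeLa cells, then dexamethasone 2 nM final; 18 h, 37 C. CCF4 FRET fluorescence normalized to dexamethasone and DMSO; IC50 from Hill fit.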
# [16] = molecular target: Vitamin D3 receptor (Homo sapiens) (UniProt P11473); assay: qHTS assay for small molecule agonists of vitamin D receptor signaling (AID 588543); conditions: HEK293T VDR-UAS-bla, beta-lactamase ratio, 16 h; series mostly up to 76.8 µM;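 note: 0% = DMSO basal and 100% = reference agonist control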
# Sequence of Vitamin D3 receptor (Homo sapiens) (P11473 whole entry, looked up): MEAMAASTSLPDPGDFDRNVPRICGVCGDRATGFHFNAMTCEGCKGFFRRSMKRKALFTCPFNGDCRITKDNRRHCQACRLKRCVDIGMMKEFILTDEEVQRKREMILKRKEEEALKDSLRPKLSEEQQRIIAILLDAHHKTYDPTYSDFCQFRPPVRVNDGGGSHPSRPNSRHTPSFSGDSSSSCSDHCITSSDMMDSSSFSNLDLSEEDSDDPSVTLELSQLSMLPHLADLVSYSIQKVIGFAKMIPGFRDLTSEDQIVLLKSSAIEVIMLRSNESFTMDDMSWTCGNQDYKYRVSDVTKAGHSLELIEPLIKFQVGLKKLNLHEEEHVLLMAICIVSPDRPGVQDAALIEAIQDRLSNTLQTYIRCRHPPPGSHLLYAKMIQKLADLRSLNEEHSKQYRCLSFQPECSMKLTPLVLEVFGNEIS
# In short: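 GeneBLAzer VDR-UAS-bla HEK293T cells in 2% charcoal-stripped FBS medium were dosed with compound titrations for 16 h at 37 °C; CCF4 β-lactamase readout (405 nm ex, 460/530 nm em). EC50 and efficacy from Hill fits, normalized to 50 nM calcitriol (100%) and DMSO (0%).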
# [17] = molecular target: Thyroid hormone receptor beta (Homo sapiens) (UniProt P10828); assay: qHTS assay for small molecule agonists of thyroid hormone receptor beta signaling (AID 588545); conditions: TR-UAS-bla GripTite HEK 293, beta-lactamase ratio, agonist mode, 18 h, percent of T3 response, DMSO as zero; series mostly up to 76.7 µM;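 note: 0% = DMSO only and 100% = 10 nM T3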
# In short: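 TR-UAS-bla-GripTite HEK 293 cells in medium with 2% charcoal/dextran FBS, 0.1 mM NEAA and 1 mM sodium pyruvate were treated with titrated compounds for 18 hrs at 37 C. Beta-lactamase reporter was read with CCF4 dye (ex 405, em 460/530 nm); EC50 from Hill fits.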
smiles,measurement,setting,value
O=C1NS(=O)(=O)c2ccccc21,max response,[1],2.93%
same,outcome,[2],inactive
same,outcome,[3],inactive
Cc1cccc(Nc2cc(Cl)nc(SCC(=O)O)n2)c1C,outcome,[4],inactive
same,outcome,[5],inactive
same,outcome,[6],inactive
same,activation,[7],4.07% (inactive)
same,activation,[8],-9.26% (inactive)
same,outcome,[3],inactive
same,outcome,[9],inactive
same,max response,[10],-6%
same,outcome,[11],inactive
same,max response,[12],-6.52%
same,activity change % (negative = inhibition),[13],-2.88% (inactive)
CC12CCC(CC1)C(C)(C)O2,outcome,[5],inactive
same,outcome,[6],inactive
same,outcome,[14],inactive
same,activation,[8],-0.499% (inactive)
same,outcome,[15],inactive
same,max response,[1],-10.6%
same,outcome,[2],inactive
same,outcome,[3],inactive
same,outcome,[9],inactive
same,outcome,[16],inactive
same,max response,[10],-11.5%
same,outcome,[11],inactive
same,max response,[12],-6.73%
same,activity change % (negative = inhibition),[13],18.1% (inactive)
CC(O)CN(CCN(CC(C)O)CC(C)O)CC(C)O (configuration not stated),outcome,[14],inactive
same,activation,[8],-7.72% (inactive)
same,outcome,[15],inactive
same,max response,[1],30%
same,outcome,[2],inactive
same,outcome,[3],inactive
same,outcome,[9],inactive
same,outcome,[16],inactive
same,max response,[12],-7.75%
Nc1ccc(S(=O)(=O)Nc2nccs2)cc1,outcome,[5],inactive
same,outcome,[6],inactive
same,activation,[8],-6.26% (inactive)
same,outcome,[15],inactive
same,outcome,[3],inactive
same,outcome,[16],inactive
same,max response,[10],11.3%
same,outcome,[11],inactive
same,max response,[12],-9.52%
COC(=O)C1=C(C)NC(C)=C(C(=O)OC)C1c1ccccc1[N+](=O)[O-],outcome,[4],inactive
same,outcome,[5],inactive
same,activation,[8],-7.74% (inactive)
same,outcome,[16],inactive
same,outcome,[17],inactive
same,max response,[12],8.81%
same,activity change % (negative = inhibition),[13],-6% (inactive)
c1ccc(CN(CC2=NCCN2)c2ccccc2)cc1,outcome,[4],inactive
O=C(O)CN1C(=O)c2cccc3cccc(c23)C1=O,outcome,[4],inactive
Cc1cc(CC(=O)O)n(C)c1C(=O)c1ccc(Cl)cc1,outcome,[14],inactive
same,activation,[8],-2.23% (inactive)
same,outcome,[15],inactive
same,outcome,[16],inactive
same,outcome,[17],inactive
O=c1cc(CO)occ1O,outcome,[4],inactive
CCCCCCCCCCCCOS(=O)(=O)O,outcome,[15],inactive
same,outcome,[3],inactive
same,outcome,[9],inactive
same,outcome,[16],inactive
same,max response,[10],-1.31% [middle of 4 runs]
same,outcome,[11],inactive
same,outcome,[17],inactive
same,max response,[12],-7.08% [middle of 4 runs]
same,activity change % (negative = inhibition),[13],-2.2% (inactive)
OC[C@H]1O[C@@H](O[C@@H]2[C@@H](CO)O[C@](O)(CO)[C@H]2O)[C@H](O)[C@@H](O)[C@H]1O,outcome,[4],inactive
NCCNCCNCCN,outcome,[14],inactive
same,activation,[8],21.8% (inactive)
same,outcome,[15],inactive
same,max response,[1],26%
same,outcome,[2],inactive
same,outcome,[16],inactive
same,max response,[10],1.23%
same,outcome,[11],inactive
same,outcome,[17],inactive
same,max response,[12],-7.08%
same,activity change % (negative = inhibition),[13],-6.32% (inactive)
